PubChem BioAssay (NCI)
The panel holds about 79,000 compounds, 15% with a hit somewhere; the sample as a whole holds those more often. The source made the active and inactive calls. Rule as the data show it: active = growth inhibition above about 70%; inactive = the rest.

Columns and labels:
[1] = NCI Yeast Anticancer Drug Screen. Data for the rad52 strain (AID 147);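 also: 0% = growth of vehicle-treated control cultures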; conditions: S. cerevisiae rad52 mutant growth inhibition, stronger effect = higher value
Method in brief: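 Read-out: growth inhibition versus vehicle-treated controls. Cells were a DNA repair-deficient yeast strain treated with compounds.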

[2] = NCI Yeast Anticancer Drug Screen. Data for the wt1 strain (AID 149);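 also: 0% = growth of vehicle-treated wt1 cultures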; conditions: S. cerevisiae wt1 strain (SPY 50644) growth inhibition, stronger effect = higher value
Method in brief: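 Measured: growth of wt1 yeast under compound versus vehicle treatment, reported as inhibition.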

[3] = NCI Yeast Anticancer Drug Screen. Data for the rad50EPP+ strain (AID 151);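 also: 0% = growth of vehicle-treated control cultures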; conditions: S. cerevisiae rad50 mutant strain, stronger effect = higher value
Method in brief: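 Growth inhibition read against vehicle controls in rad50EPP+ yeast, a strain altered in DNA damage repair, after compound exposure.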

[4] = NCI Yeast Anticancer Drug Screen. Data for the mgt1 strain (AID 153); conditions: S. cerevisiae mgt1 mutant growth inhibition, stronger effect = higher value
Method in brief: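 mgt1 yeast grown with test compound; read-out is growth inhibition versus vehicle-treated cultures.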

[5] = NCI Yeast Anticancer Drug Screen. Data for the rad50 strain (AID 155);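 also: 0% = growth of vehicle-only cultures of the same strain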; conditions: S. cerevisiae rad50 strain growth inhibition, stronger effect = higher value
Method in brief: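 Growth of the mutant yeast was measured after compound exposure and referenced to vehicle-treated cultures.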

[6] = NCI Yeast Anticancer Drug Screen. Data for the mec2-1 strain (AID 157); conditions: S. cerevisiae mec2-1 strain, stronger effect = higher value
Method in brief: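 Yeast mec2-1 mutant treated with compound. Readout: growth inhibition vs vehicle controls.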

[7] = NCI Yeast Anticancer Drug Screen. Data for the rad14 strain (AID 159);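 also: 0% = growth of vehicle-treated control cultures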; conditions: S. cerevisiae rad14 strain growth inhibition, stronger effect = higher value
Method in brief: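 Here, inhibition of yeast growth was measured after compound exposure, using a strain with a genetic defect in DNA damage repair and vehicle-treated cultures as the reference.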

[8] = NCI Yeast Anticancer Drug Screen. Data for the sgs1 mgt1 strain (AID 161);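 also: 0% = growth of cultures given vehicle only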; conditions: S. cerevisiae sgs1 mgt1 strain, stronger effect = higher value
Method in brief: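 Inhibition of yeast growth, normalised to vehicle-treated controls, is reported for a strain bearing genetic alterations in DNA damage repair.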

[9] = NCI Yeast Anticancer Drug Screen. Data for the CLN2oe strain (AID 163);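 also: 0% = growth of vehicle-only control cultures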; conditions: S. cerevisiae CLN2oe strain, stronger effect = higher value
Method in brief: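 Read-out: yeast growth inhibition, expressed relative to vehicle-only controls. The strain bears an engineered cell-cycle alteration.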

[10] = NCI Yeast Anticancer Drug Screen. Data for the cln2 rad14 strain (AID 165);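 also: 0% = growth equal to vehicle treated cultures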; conditions: S. cerevisiae cln2 rad14 strain, stronger effect = higher value
Method in brief: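 cln2 rad14 yeast strain; compound exposure; growth inhibition read vs vehicle controls.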

[11] = NCI Yeast Anticancer Drug Screen. Data for the bub3 strain (AID 167); conditions: S. cerevisiae bub3 mutant strain, stronger effect = higher value
Method in brief: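 Whole-cell yeast assay. The mutant strain was incubated with compounds, and growth inhibition was determined by comparison with vehicle-treated cells.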

[12] = NCI Yeast Anticancer Drug Screen. Data for the mlh1 strain (AID 171);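 also: 0% = growth of vehicle-treated control cultures of the same strain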; conditions: S. cerevisiae mlh1 strain growth inhibition, stronger effect = higher value
Method in brief: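 Read-out: growth inhibition versus vehicle controls. Strain: engineered yeast with a defined DNA repair or cell cycle defect, compound-treated.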

[13] = NCI Yeast Anticancer Drug Screen. Data for the sgs1 strain (AID 173);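 also: 0% = growth of vehicle-only control cultures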; conditions: S. cerevisiae sgs1 mutant, stronger effect = higher value
Method in brief: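 Read-out: yeast growth inhibition relative to vehicle controls, following compound exposure of a strain with a defined DNA repair/cell cycle alteration.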

[14] = NCI Yeast Anticancer Drug Screen. Data for the mlh1 rad18 strain (AID 175); conditions: S. cerevisiae mlh1 rad18 strain growth inhibition, stronger effect = higher value
Method in brief: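 Yeast w/ defined DNA-repair lesions; compound exposure; growth vs vehicle controls → % inhibition.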

[15] = NCI Yeast Anticancer Drug Screen. Data for the rad18 strain (AID 177); conditions: S. cerevisiae rad18 mutant growth inhibition, stronger effect = higher value
Method in brief: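 Readout: growth inhibition vs vehicle controls. Cells: genetically altered yeast strain, DNA repair defect.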

[16] = at 5.0 µM (retest, dose inferred, filed as 0.5)
[17] = at 50.0 µM (retest, dose inferred, filed as 5.0)

Measured: growth inhibition

CNC(=O)OCc1c(COC(=O)NC)c(-c2ccc(Cl)c(Cl)c2)n2c1SCC2
active: [1]; at 100.0 µM 76% | [5]; at 100.0 µM 76% | [7]; at 100.0 µM 85% | [13]; at 100.0 µM 72% | [14]; at 50.0 µM 86% | [15]; at 100.0 µM 95%
inactive: [1]; at 1.2 µM 0% | [1]; at 3.7 µM 0% | [1]; at 11.0 µM 3% | [1]; at 33.0 µM 14% | [2]; at 1.2 µM -1% | [2]; at 3.7 µM 0% | [2]; at 11.0 µM -1% | [2]; at 33.0 µM -3% | [2]; at 100.0 µM 6% | [3]; at 1.2 µM -3% | [3]; at 3.7 µM -3% | [3]; at 11.0 µM -3% | [3]; at 33.0 µM -3% | [3]; at 100.0 µM 4% | [4]; at 1.2 µM -4% | [4]; at 3.7 µM -1% | [4]; at 11.0 µM -1% | [4]; at 33.0 µM -3% | [4]; at 100.0 µM 12% | [5]; at 1.2 µM -1% | [5]; at 3.7 µM -3% | [5]; [16] -17% | [5]; at 11.0 µM -3% | [5]; at 33.0 µM 4% | [5]; [17] 35% | [5]; at 50.0 µM 65.7% | [6]; at 1.2 µM -2% | [6]; at 3.7 µM -4% | [6]; [16] 0% | [6]; at 11.0 µM -3% | [6]; at 33.0 µM -4% | [6]; [17] 18% | [6]; at 50.0 µM 27.3% | [6]; at 100.0 µM 38% | [7]; at 1.2 µM 0% | [7]; at 3.7 µM 2% | [7]; at 11.0 µM 4% | [7]; at 33.0 µM 18% | [8]; [16] -5% | [8]; [17] 32% | [8]; at 50.0 µM 39.4% | [9]; at 1.2 µM -1% | [9]; at 3.7 µM -6% | [9]; at 11.0 µM -6% | [9]; at 33.0 µM -5% | [9]; at 100.0 µM -1% | [10]; [16] -3% | [10]; [17] 23% | [10]; at 50.0 µM 25.1% | [11]; at 1.2 µM -2% | [11]; at 3.7 µM -5% | [11]; [16] 0% | [11]; at 11.0 µM -4% | [11]; at 33.0 µM -6% | [11]; [17] 9% | [11]; at 50.0 µM 4.3% | [11]; at 100.0 µM 20% | [12]; at 1.2 µM -1% | [12]; at 3.7 µM -2% | [12]; at 11.0 µM -3% | [12]; at 33.0 µM -2% | [12]; at 100.0 µM 44% | [13]; at 1.2 µM -1% | [13]; at 3.7 µM -1% | [13]; at 11.0 µM 1% | [13]; at 33.0 µM 12% | [14]; [16] 2% | [14]; [17] 58% | [15]; at 1.2 µM 0% | [15]; at 3.7 µM 3% | [15]; at 11.0 µM 11% | [15]; at 33.0 µM 48%
